This is part of a sample that, as a whole, favours compounds with a hit. Of some 79,000 tested, about 15% had one in any assay. Calls of active or inactive are those of the source. Rule as the data show it: active = growth inhibition above about 70%; inactive = the rest.
Assays:
[1] = NCI Yeast Anticancer Drug Screen. Data for the wt1 strain (AID 149);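 also: 0% = growth of vehicle-treated wt1 cultures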; conditions: S. cerevisiae wt1 strain (SPY 50644) growth inhibition, active compounds read high
Method in brief: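 Each compound is tested on wt1 yeast and the loss of growth versus vehicle gives the inhibition value.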

[2] = NCI Yeast Anticancer Drug Screen. Data for the rad50EPP+ strain (AID 151);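 also: 0% = growth of vehicle-treated control cultures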; conditions: S. cerevisiae rad50 mutant strain, active compounds read high
Method in brief: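 In this screen, rad50EPP+ yeast were exposed to compounds. Growth inhibition was scored against vehicle-treated controls.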

[3] = NCI Yeast Anticancer Drug Screen. Data for the mgt1 strain (AID 153); conditions: S. cerevisiae mgt1 mutant growth inhibition, active compounds read high
Method in brief: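 mgt1 strain exposed; growth vs vehicle control recorded as inhibition.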

[4] = NCI Yeast Anticancer Drug Screen. Data for the rad50 strain (AID 155);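 also: 0% = growth of vehicle-only cultures of the same strain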; conditions: S. cerevisiae rad50 strain growth inhibition, active compounds read high
Method in brief: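 Vehicle-treated cultures provide the reference for the growth inhibition reported for compound-exposed, repair-deficient yeast.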

[5] = NCI Yeast Anticancer Drug Screen. Data for the mec2-1 strain (AID 157); conditions: S. cerevisiae mec2-1 strain, active compounds read high
Method in brief: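 Vehicle-treated cultures served as reference for growth inhibition of compound-exposed mec2-1 yeast.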

[6] = NCI Yeast Anticancer Drug Screen. Data for the rad14 strain (AID 159);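 also: 0% = growth of vehicle-treated control cultures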; conditions: S. cerevisiae rad14 strain growth inhibition, active compounds read high
Method in brief: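 Inhibition of growth is reported for a repair-deficient yeast mutant following compound treatment, calculated relative to cultures that received vehicle.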

[7] = NCI Yeast Anticancer Drug Screen. Data for the sgs1 mgt1 strain (AID 161);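 also: 0% = growth of cultures given vehicle only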; conditions: S. cerevisiae sgs1 mgt1 strain, active compounds read high
Method in brief: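 Inhibition of yeast growth, normalised to vehicle-treated controls, is reported for a strain bearing genetic alterations in DNA damage repair.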

[8] = NCI Yeast Anticancer Drug Screen. Data for the CLN2oe strain (AID 163);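 also: 0% = growth of vehicle-only control cultures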; conditions: S. cerevisiae CLN2oe strain, active compounds read high
Method in brief: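 Inhibition relative to vehicle-treated yeast is reported. Cells: strain with genetic alteration in cell-cycle control, grown with compound.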

[9] = NCI Yeast Anticancer Drug Screen. Data for the cln2 rad14 strain (AID 165);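 also: 0% = growth equal to vehicle treated cultures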; conditions: S. cerevisiae cln2 rad14 strain, active compounds read high
Method in brief: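 Each compound was tested on cln2 rad14 yeast. Inhibition of growth was calculated against vehicle-exposed controls.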

[10] = NCI Yeast Anticancer Drug Screen. Data for the bub3 strain (AID 167); conditions: S. cerevisiae bub3 mutant strain, active compounds read high
Method in brief: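 Mutant yeast screening strain plus compound; vehicle-treated cultures serve as the 0% inhibition reference.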

[11] = NCI Yeast Anticancer Drug Screen. Data for the wt2 strain (AID 169); conditions: S. cerevisiae wt2 strain growth inhibition, active compounds read high
Method in brief: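 Inhibition of yeast growth was determined after compound treatment, normalised to controls receiving only vehicle.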

[12] = NCI Yeast Anticancer Drug Screen. Data for the sgs1 strain (AID 173);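 also: 0% = growth of vehicle-only control cultures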; conditions: S. cerevisiae sgs1 mutant, active compounds read high
Method in brief: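 Screen format: yeast with repair or checkpoint alterations, compound exposure, growth read relative to vehicle.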

[13] = NCI Yeast Anticancer Drug Screen. Data for the mlh1 rad18 strain (AID 175); conditions: S. cerevisiae mlh1 rad18 strain growth inhibition, active compounds read high
Method in brief: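 Vehicle-treated cultures served as the reference for growth inhibition in a yeast strain carrying DNA damage repair alterations exposed to each compound.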

[14] = NCI Yeast Anticancer Drug Screen. Data for the rad18 strain (AID 177); conditions: S. cerevisiae rad18 mutant growth inhibition, active compounds read high
Method in brief: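 Test articles were incubated with altered yeast defective in DNA damage repair. Results are given as inhibition of growth versus vehicle.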

[15] = NCI Yeast Anticancer Drug Screen. Data for the mlh1 strain (AID 171);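 also: 0% = growth of vehicle-treated control cultures of the same strain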; conditions: S. cerevisiae mlh1 strain growth inhibition, active compounds read high
Method in brief: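 Vehicle-normalised growth inhibition of a repair- or checkpoint-altered yeast strain following compound treatment.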

[16] = at 5.0 µM (retest, dose inferred, filed as 0.5)
[17] = at 50.0 µM (retest, dose inferred, filed as 5.0)

Measured: growth inhibition

O=[N+]([O-])c1ccc2nnnn2c1
active: [2]; at 100.0 µM 79% | [4]; [17] 71% | [4]; at 50.0 µM 75.8% | [7]; [17] 86% | [10]; [17] 78% | [12]; at 100.0 µM 72% | [13]; [16] 78% | [13]; [17] 93%
inactive: [1]; at 1.2 µM 1% | [1]; at 3.7 µM 2% | [1]; at 11.0 µM 7% | [1]; at 33.0 µM 11% | [1]; at 100.0 µM 19% | [2]; at 1.2 µM -2% | [2]; at 3.7 µM -1% | [2]; at 11.0 µM 15% | [2]; at 33.0 µM 50% | [3]; at 1.2 µM 0% | [3]; at 3.7 µM 2% | [3]; at 11.0 µM 4% | [3]; at 33.0 µM 23% | [3]; at 100.0 µM 18% | [4]; at 1.2 µM -3% | [4]; at 3.7 µM -1% | [4]; [16] 10% | [4]; at 11.0 µM 3% | [4]; at 33.0 µM 10% | [4]; at 100.0 µM 21% | [5]; at 1.2 µM -1% | [5]; at 3.7 µM 2% | [5]; [16] 3% | [5]; at 11.0 µM 4% | [5]; at 33.0 µM 12% | [5]; [17] 23% | [5]; at 50.0 µM 43.9% | [5]; at 100.0 µM 43% | [6]; at 1.2 µM -1% | [6]; at 3.7 µM 0% | [6]; at 11.0 µM 5% | [6]; at 33.0 µM 10% | [6]; at 100.0 µM 30% | [7]; [16] 29% | [7]; at 50.0 µM 60.8% | [8]; at 1.2 µM -5% | [8]; at 3.7 µM 1% | [8]; at 11.0 µM -1% | [8]; at 33.0 µM -7% | [8]; at 100.0 µM 1% | [9]; [16] 2% | [9]; [17] 28% | [9]; at 50.0 µM 29.9% | [10]; at 1.2 µM -3% | [10]; at 3.7 µM -1% | [10]; [16] 21% | [10]; at 11.0 µM 1% | [10]; at 33.0 µM 3% | [10]; at 50.0 µM 34% | [10]; at 100.0 µM 21% | [11]; at 1.2 µM 0% | [11]; at 3.7 µM 1% | [11]; at 11.0 µM 7% | [11]; at 33.0 µM 14% | [11]; at 100.0 µM 25% | [12]; at 1.2 µM 1% | [12]; at 3.7 µM 7% | [12]; at 11.0 µM 15% | [12]; at 33.0 µM 30% | [13]; at 50.0 µM 61.8% | [14]; at 1.2 µM 1% | [14]; at 3.7 µM 2% | [14]; at 11.0 µM -2% | [14]; at 33.0 µM 25% | [14]; at 100.0 µM 55%

Cc1ccc(Nc2n[nH]c(=S)s2)cc1C
active: [1]; at 100.0 µM 81% | [4]; [16] 93% | [4]; [17] 94% | [4]; at 50.0 µM 78.8% | [4]; at 100.0 µM 84% | [5]; [16] 96% | [5]; [17] 95% | [5]; at 100.0 µM 79% | [6]; at 100.0 µM 89% | [7]; [17] 90% | [8]; at 100.0 µM 76% | [9]; [17] 92% | [10]; [17] 91% | [10]; at 100.0 µM 80% | [11]; at 100.0 µM 85% | [15]; at 100.0 µM 83% | [12]; at 100.0 µM 77% | [13]; [16] 99% | [13]; [17] 99% | [14]; at 100.0 µM 87%
inactive: [1]; at 1.2 µM -23% | [1]; at 3.7 µM -22% | [1]; at 11.0 µM -19% | [1]; at 33.0 µM 1% | [2]; at 1.2 µM -7% | [2]; at 3.7 µM -5% | [2]; at 11.0 µM -21% | [2]; at 33.0 µM -9% | [2]; at 100.0 µM 48% | [4]; at 1.2 µM 14% | [4]; at 3.7 µM 17% | [4]; at 11.0 µM 21% | [4]; at 33.0 µM 54% | [5]; at 1.2 µM 1% | [5]; at 3.7 µM 0% | [5]; at 11.0 µM 10% | [5]; at 33.0 µM 11% | [5]; at 50.0 µM 67.7% | [6]; at 1.2 µM -33% | [6]; at 3.7 µM -29% | [6]; at 11.0 µM -17% | [6]; at 33.0 µM 65% | [7]; [16] 5% | [8]; at 1.2 µM 3% | [8]; at 3.7 µM -8% | [8]; at 11.0 µM -5% | [8]; at 33.0 µM -10% | [9]; [16] 65% | [10]; at 1.2 µM 6% | [10]; at 3.7 µM 12% | [10]; [16] 38% | [10]; at 11.0 µM 18% | [10]; at 33.0 µM 36% | [11]; at 1.2 µM -33% | [11]; at 3.7 µM -23% | [11]; at 11.0 µM -28% | [11]; at 33.0 µM 28% | [15]; at 1.2 µM -34% | [15]; at 3.7 µM -21% | [15]; at 11.0 µM -15% | [15]; at 33.0 µM 28% | [12]; at 1.2 µM -28% | [12]; at 3.7 µM -35% | [12]; at 11.0 µM -28% | [12]; at 33.0 µM 28% | [13]; at 50.0 µM 69.7% | [14]; at 1.2 µM 1% | [14]; at 3.7 µM -1% | [14]; at 11.0 µM 12% | [14]; at 33.0 µM 67%

O=C(N/N=C/c1ccc2c(c1)CCC2)c1ccccc1[N+](=O)[O-]
inactive: [1]; at 1.2 µM -17% | [1]; at 3.7 µM -7% | [1]; at 11.0 µM -21% | [1]; at 33.0 µM -16% | [2]; at 1.2 µM 8% | [2]; at 3.7 µM 15% | [2]; at 11.0 µM 21% | [2]; at 33.0 µM 0% | [2]; at 100.0 µM 23% | [4]; at 1.2 µM 5% | [4]; at 3.7 µM 26% | [4]; [16] 62% | [4]; at 11.0 µM 35% | [4]; at 33.0 µM 18% | [5]; at 1.2 µM 0% | [5]; at 3.7 µM -10% | [5]; at 11.0 µM -9% | [5]; at 33.0 µM 7% | [6]; at 1.2 µM -10% | [6]; at 3.7 µM -8% | [6]; at 11.0 µM 2% | [6]; at 33.0 µM 6% | [7]; [16] -13% | [7]; [17] 53% | [8]; at 1.2 µM -3% | [8]; at 3.7 µM -5% | [8]; at 11.0 µM 21% | [8]; at 33.0 µM 18% | [10]; at 1.2 µM 5% | [10]; at 3.7 µM 19% | [10]; [16] 34% | [10]; at 11.0 µM 23% | [10]; at 33.0 µM 33% | [10]; [17] 49% | [11]; at 1.2 µM 16% | [11]; at 3.7 µM 12% | [11]; at 11.0 µM 12% | [11]; at 33.0 µM 37% | [15]; at 1.2 µM -19% | [15]; at 3.7 µM -20% | [15]; at 11.0 µM -43% | [15]; at 33.0 µM 18% | [12]; at 1.2 µM 15% | [12]; at 3.7 µM 23% | [12]; at 11.0 µM 30% | [12]; at 33.0 µM 42% | [13]; [16] 36% | [14]; at 1.2 µM 8% | [14]; at 3.7 µM 13% | [14]; at 11.0 µM 9% | [14]; at 33.0 µM 12%
active: [1]; at 100.0 µM 96% | [4]; [17] 98% | [4]; at 50.0 µM 88.4% | [4]; at 100.0 µM 94% | [5]; [16] 70% | [5]; [17] 99% | [5]; at 50.0 µM 71.2% | [5]; at 100.0 µM 94% | [6]; at 100.0 µM 95% | [8]; at 100.0 µM 94% | [9]; [16] 71% | [9]; [17] 70% | [10]; at 100.0 µM 96% | [11]; at 100.0 µM 97% | [15]; at 100.0 µM 95% | [12]; at 100.0 µM 96% | [13]; [17] 99% | [13]; at 50.0 µM 81.7% | [14]; at 100.0 µM 96%

From PubChem BioAssay (NCI)
